# Results from PubChem BioAssay.
# Unmarked numbers belong to inactive results. The source made the active and inactive calls. No rule for the calls is given here.
# Test system: Aerobactin synthetase IucA (Klebsiella pneumoniae, hypervirulent)
# Test: biochemical IucA inhibition screen of LOPAC library by absorbance (AID 1346212);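 also: 100% = no compound wells and 0% = no enzyme wells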
# Details: IucA enzyme assay, absorbance (OD) readout; hits give low values;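 tested at 8 µM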
row,Structure (SMILES),remaining activity
1,O=C(O)C1CCNCC1,111%
2,Nc1nc(Cl)nc2c1ncn2[C@@H]1O[C@H](COP(=O)(O)OP(=O)(O)OP(=O)(O)O)[C@H](O)C1O (some centres not stated),104%
3,Cc1nc2c([nH]1)c(=O)n(C)c(=O)n2Cc1ccco1,99.1%
4,N#C/C(=C\c1ccc(O)c(O)c1)C(=O)NCCCc1ccccc1,103%
5,OC[C@H]1O[C@H]([S-])[C@H](O)[C@@H](O)[C@@H]1O.[Au+],66.7% (active)
6,Cc1cc(Cn2cnc3c2C[C@@H](C(=O)O)N(C(=O)C(c2ccccc2)c2ccccc2)C3)ccc1N,112%
7,COc1ccccc1NC(=O)Nc1nc(-c2cccnc2)nc2ccccc12,105%
8,Cc1ccc(S(=O)(=O)/C=C/C#N)cc1,100%
9,Ic1ccc(N2CCN(Cc3c[nH]c4ncccc34)CC2)cc1,115%
10,COc1ccc(CCNC[C@@H](O)c2ccc(O)cc2)cc1OC,91.4%
11,Cc1cccc(C(=O)NCN2CCN(c3ccccc3C#N)CC2)c1,123%
12,NCC(O)C1CCCCCCC1 (configuration not stated),92.7%
13,CC1(C)CCC2=C(O1)c1ccccc1C(=O)C2=O,113%
14,C[C@@]12C(=O)OC(=O)[C@]1(C)[C@H]1CC[C@@H]2O1,118%
15,CN(C)C(N)=NCCC[C@H](N)C(=O)O,97.3%
16,COc1cc2c(cc1C(F)(F)F)N(C(=O)Nc1cc(F)cc(-c3cccnc3)c1)CC2,120%
17,O=C(O)c1cc([N+](=O)[O-])ccc1NCCCc1ccccc1,118%
